# The OligoGym collection
# Target: PTBP2
# Test: pooled miR-30 sensor sort-seq; sequence = guide strand
# Details: shRNA
# Further: reference of the scale not given here.
row,Sequence,sensor-assay potency score (higher = more potent)
1,TGAACTAGCTAGACCAGTCTGC,0.184
2,TTAAAGTCAGATCTATTCCTAA,0.0356
3,TAGTTCGTCAGATCCTCTCTTC,0.267
4,TTATCTTCAATACAGCACCAAA,-1.15
5,TTGGCTGTAACTACCATGCTGC,-0.376
6,TTCATTTAAATTGCTAACCAAC,-1.15
7,TAGCTGTACAGTCTGATGTTTA,-0.892
8,TTAACCATAGTAATAGCTGCTT,0.167
9,TTGCTAACCAACAGGACTGTAT,-0.182
10,TTTAATGTATTATCTGTCTTTA,-0.808
11,TAACCATAGTAATAGCTGCTTC,-0.782

# Target: PTGDR
# Test: as above
# Details: shRNA
row,Sequence,sensor-assay potency score (higher = more potent)
1,TACAGTGAGTCACACACTGGTT,-0.86
2,TTAGTGGAATTGCTGCACCGGC,-1.14
3,ATTAACTGGACAATTATCCTAA,0.137
4,TATCCTAACACACCTCTCCAAA,-1.13
5,TAGGCAGCCAGCACCACCGGGC,-0.802
6,TTGATTCCTACTGACACCCTTG,0.657
7,TGTACTTACACATTGAAGGTAC,0.268
8,TAAATTTCAAAAACAACTGTAT,-0.297
9,TTTTTATGAATGTCCATCGTAT,-0.379
10,TACTGTTAAATCATACTCCTTG,0.542
11,TTTAAGACTTTTAACACTGGTT,-0.351
12,TCTGCTTCTTCAGAGGTCCTGT,0.273

# Target: PTGDS
# Test: as above
# Details: shRNA
row,Sequence,sensor-assay potency score (higher = more potent)
1,TTGGGCTGCACGGAGACCTGGG,-0.764
2,AAGACAATGGTATCCTCTGTGA,-0.868
3,TTTCTCCTTTAACTCAGCCCTG,-1.14
4,TTCTCCTTTAACTCAGCCCTGG,-0.867
5,TACTGGTCGTAGTCGGTCTCCA,-0.484
6,TTATTGTGCAGGATGAAGCCTG,-0.188
7,TCCGGTAGCTGTAGGAGCCGAG,-0.81
8,TAGTCGGTCTCCACCACTGACA,-1.34
9,TTTTTCCTGAGGAAGGTGGAGG,-1
10,TTGCACATGGACAACGCCGCCT,-0.424
11,TGAATTTCTCCTTTAACTCAGC,-0.751

# Target: PTGFRN
# Test: as above
# Details: shRNA
row,Sequence,sensor-assay potency score (higher = more potent)
1,TTTAGTGTAACACACTTTGTTT,-0.905
2,TTGGTCTGAAGGCTGGACGTTC,-0.683
3,TTAAATATAGGACCTGAGGTTT,-1.13
4,TTTCTTTGCTAACATCCCGAAC,-1.24
5,TTAACCATTAAAAAGCTGCAGT,-0.442
